Assay [1] addresses T1, Tyrosine-protein kinase ITK/TSK (Homo sapiens) (UniProt Q08881).
T1 sequence (whole entry): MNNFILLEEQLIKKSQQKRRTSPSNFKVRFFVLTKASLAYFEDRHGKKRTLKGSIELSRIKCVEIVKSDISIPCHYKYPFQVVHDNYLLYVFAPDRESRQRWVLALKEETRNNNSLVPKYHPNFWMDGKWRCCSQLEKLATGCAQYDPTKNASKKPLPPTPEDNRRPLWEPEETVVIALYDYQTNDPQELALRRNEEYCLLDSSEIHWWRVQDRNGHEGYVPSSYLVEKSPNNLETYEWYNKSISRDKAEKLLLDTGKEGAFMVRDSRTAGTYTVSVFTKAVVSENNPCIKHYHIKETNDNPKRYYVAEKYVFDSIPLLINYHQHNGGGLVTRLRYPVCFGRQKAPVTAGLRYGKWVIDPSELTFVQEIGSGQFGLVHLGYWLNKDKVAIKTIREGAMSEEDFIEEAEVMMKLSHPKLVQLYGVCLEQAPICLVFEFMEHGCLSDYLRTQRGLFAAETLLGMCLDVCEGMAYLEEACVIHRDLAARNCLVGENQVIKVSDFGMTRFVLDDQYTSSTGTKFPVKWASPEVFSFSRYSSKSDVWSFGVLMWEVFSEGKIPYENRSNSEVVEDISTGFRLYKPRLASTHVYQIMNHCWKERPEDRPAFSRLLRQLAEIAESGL
As to conditions: at 1 µM.

Assay [2] addresses Tyrosine-protein kinase JAK1 (Homo sapiens) (UniProt P23458). The following applies: at 0.1 µM.
Assay [3] shares this target. The following applies: at 1 µM.
For assay [4], the target named is Tyrosine-protein kinase JAK2 (Homo sapiens) (UniProt O60674). The following applies: at 0.1 µM.
Assay [5] shares this target. The following applies: at 1 µM.
Assay [6] addresses T2, Tyrosine-protein kinase JAK3 (Homo sapiens) (UniProt P52333).
T2 sequence (whole entry): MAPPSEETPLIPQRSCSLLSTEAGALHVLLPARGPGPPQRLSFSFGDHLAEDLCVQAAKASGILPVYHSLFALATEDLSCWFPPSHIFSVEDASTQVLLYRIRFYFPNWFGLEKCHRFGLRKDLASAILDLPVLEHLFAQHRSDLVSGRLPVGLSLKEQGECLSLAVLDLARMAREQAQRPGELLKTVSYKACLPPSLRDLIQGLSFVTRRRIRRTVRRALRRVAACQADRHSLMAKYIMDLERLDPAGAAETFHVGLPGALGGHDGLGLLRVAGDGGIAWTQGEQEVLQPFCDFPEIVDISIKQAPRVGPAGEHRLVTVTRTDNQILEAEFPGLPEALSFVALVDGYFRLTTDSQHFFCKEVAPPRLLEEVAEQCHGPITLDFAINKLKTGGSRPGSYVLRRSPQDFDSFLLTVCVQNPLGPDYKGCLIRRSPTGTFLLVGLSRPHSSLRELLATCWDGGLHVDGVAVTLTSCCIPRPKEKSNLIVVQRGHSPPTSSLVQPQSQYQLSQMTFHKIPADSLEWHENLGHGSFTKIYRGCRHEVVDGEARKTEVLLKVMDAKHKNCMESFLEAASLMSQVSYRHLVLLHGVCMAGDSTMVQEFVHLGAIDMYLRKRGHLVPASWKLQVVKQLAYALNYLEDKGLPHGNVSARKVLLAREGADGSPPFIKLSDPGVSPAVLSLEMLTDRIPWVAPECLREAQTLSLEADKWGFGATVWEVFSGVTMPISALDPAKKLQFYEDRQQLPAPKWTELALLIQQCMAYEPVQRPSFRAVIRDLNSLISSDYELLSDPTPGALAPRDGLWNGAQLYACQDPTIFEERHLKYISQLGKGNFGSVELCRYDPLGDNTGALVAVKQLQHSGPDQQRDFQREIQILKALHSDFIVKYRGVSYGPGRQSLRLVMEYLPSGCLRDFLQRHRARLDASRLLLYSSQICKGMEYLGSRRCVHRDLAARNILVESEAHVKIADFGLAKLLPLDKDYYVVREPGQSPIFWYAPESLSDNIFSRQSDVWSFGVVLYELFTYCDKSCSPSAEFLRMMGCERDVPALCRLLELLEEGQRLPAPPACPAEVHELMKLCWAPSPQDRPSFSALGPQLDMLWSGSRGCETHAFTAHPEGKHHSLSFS
As to conditions: at 0.1 µM.

In assay [7] the target is T2, Tyrosine-protein kinase JAK3 (Homo sapiens). The following applies: at 1 µM.
The target in assay [8] is Vascular endothelial growth factor receptor 2 (Homo sapiens) (UniProt P35968). The following applies: at 0.1 µM.
Assay [9] shares this target. The following applies: at 1 µM.
Assay [10] deals with Mast/stem cell growth factor receptor Kit (Homo sapiens) (UniProt P10721). As to conditions: at 0.1 µM.
The target is the same in assay [11]. The following applies: at 1 µM.
The subject of assay [12] is Mast/stem cell growth factor receptor Kit (Homo sapiens), P10721 [D816V]. As to conditions: at 0.1 µM.
Assay [13] has the same test system. As to conditions: at 1 µM.
In assay [14] the test system is Mast/stem cell growth factor receptor Kit (Homo sapiens), P10721 [T670I]. As to conditions: at 0.1 µM.
The test system is the same in assay [15]. The following applies: at 1 µM.
For assay [16], the system named is Mast/stem cell growth factor receptor Kit (Homo sapiens), P10721 [V560G]. As to conditions: at 0.1 µM.
Assay [17] shares this test system. The following applies: at 1 µM.
Assay [18] deals with Tyrosine-protein kinase Lck (Homo sapiens) (UniProt P06239). The following applies: at 0.1 µM.
Assay [19] shares this target. The following applies: at 1 µM.
Assay [20] concerns the target Leukocyte tyrosine kinase receptor (Homo sapiens) (UniProt P29376). As to conditions: at 0.1 µM.

Here are results for seven compounds from ChEMBL document CHEMBL1961873, “Compounds: GSK PKIS; Assays: Nanosyn kinase panel” (2012).

Mast/stem cell growth factor receptor Kit (Homo sapiens), P10721 [T670I], sequence (P10721 whole entry T670I): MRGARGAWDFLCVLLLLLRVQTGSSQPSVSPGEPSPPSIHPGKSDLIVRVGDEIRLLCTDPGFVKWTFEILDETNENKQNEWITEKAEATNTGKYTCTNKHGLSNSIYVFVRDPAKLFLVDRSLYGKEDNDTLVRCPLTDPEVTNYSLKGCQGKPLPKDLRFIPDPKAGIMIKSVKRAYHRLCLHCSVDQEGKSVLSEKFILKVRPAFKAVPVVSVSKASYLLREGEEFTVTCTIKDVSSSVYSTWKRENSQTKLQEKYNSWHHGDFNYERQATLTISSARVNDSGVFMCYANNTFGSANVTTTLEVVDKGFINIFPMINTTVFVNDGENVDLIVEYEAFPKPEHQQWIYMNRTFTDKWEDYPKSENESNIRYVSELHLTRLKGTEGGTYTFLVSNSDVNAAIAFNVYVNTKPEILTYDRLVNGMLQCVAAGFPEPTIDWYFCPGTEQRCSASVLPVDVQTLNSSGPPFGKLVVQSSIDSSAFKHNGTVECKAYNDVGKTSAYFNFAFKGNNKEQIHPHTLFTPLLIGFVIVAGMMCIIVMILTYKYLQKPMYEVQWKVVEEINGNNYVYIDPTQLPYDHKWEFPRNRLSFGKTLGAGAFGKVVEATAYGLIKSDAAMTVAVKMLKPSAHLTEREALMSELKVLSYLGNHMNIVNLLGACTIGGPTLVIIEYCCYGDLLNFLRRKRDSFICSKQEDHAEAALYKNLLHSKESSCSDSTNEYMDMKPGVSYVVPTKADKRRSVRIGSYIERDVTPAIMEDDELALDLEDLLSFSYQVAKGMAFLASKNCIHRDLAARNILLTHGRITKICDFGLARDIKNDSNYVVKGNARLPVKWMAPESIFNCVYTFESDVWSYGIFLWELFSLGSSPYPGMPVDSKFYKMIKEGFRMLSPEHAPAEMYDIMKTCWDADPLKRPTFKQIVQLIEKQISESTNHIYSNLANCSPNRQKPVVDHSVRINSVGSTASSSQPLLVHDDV
Leukocyte tyrosine kinase receptor (Homo sapiens), sequence (P29376 whole entry): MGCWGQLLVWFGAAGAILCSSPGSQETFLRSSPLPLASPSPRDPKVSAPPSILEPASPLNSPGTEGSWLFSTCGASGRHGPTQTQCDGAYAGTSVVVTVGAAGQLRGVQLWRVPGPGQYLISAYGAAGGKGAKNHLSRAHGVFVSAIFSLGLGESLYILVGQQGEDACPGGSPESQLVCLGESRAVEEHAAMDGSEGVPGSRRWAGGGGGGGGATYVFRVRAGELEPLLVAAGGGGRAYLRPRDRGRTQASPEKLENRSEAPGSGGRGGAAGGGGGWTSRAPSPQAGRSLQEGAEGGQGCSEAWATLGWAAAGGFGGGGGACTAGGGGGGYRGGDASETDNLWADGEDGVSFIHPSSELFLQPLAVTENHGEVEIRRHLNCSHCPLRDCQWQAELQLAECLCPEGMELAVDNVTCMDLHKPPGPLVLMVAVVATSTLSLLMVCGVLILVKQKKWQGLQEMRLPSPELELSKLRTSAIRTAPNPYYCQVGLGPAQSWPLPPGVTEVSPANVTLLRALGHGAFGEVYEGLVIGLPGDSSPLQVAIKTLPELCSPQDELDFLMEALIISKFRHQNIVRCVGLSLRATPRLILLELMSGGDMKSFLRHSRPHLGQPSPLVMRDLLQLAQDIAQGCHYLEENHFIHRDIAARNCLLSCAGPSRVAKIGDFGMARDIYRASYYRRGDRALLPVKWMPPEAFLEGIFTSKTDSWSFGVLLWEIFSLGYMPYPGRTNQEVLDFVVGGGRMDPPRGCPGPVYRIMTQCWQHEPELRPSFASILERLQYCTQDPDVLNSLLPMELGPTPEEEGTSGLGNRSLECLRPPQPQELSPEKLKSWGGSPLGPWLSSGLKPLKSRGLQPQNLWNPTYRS
Vascular endothelial growth factor receptor 2 (Homo sapiens), sequence (P35968 whole entry): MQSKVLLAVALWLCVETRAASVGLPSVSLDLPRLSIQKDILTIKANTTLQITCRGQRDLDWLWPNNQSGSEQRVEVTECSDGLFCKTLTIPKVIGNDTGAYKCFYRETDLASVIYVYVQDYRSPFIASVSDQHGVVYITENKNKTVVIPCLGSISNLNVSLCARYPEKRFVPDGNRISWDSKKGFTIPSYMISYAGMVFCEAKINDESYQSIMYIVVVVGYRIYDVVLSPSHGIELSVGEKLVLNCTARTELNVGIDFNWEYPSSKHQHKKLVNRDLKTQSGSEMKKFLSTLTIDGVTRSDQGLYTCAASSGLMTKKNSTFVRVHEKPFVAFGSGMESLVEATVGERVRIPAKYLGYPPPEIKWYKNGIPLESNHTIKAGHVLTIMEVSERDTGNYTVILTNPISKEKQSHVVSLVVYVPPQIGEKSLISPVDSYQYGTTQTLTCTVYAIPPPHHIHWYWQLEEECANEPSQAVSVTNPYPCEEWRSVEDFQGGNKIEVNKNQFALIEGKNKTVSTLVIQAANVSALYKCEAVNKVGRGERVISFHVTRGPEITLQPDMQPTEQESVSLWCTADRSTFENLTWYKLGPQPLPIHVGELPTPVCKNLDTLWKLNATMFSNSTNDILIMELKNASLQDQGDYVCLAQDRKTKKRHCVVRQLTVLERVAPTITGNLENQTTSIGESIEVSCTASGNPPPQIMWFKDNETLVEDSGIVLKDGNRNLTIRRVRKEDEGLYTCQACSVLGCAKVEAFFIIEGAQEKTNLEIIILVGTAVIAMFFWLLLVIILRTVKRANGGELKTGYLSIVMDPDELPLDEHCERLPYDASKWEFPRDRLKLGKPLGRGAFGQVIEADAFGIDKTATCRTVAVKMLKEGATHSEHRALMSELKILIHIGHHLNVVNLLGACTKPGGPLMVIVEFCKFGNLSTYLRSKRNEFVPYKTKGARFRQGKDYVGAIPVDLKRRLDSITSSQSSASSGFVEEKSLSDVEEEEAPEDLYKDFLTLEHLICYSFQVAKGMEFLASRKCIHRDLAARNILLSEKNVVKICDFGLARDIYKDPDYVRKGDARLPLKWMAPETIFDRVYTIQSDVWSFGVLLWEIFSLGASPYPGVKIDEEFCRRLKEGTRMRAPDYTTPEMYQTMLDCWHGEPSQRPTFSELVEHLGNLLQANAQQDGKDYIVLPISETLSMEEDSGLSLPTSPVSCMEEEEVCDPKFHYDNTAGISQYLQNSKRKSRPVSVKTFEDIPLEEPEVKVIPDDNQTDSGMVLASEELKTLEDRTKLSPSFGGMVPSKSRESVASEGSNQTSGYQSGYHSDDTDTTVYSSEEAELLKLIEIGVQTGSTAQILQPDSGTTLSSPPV
Mast/stem cell growth factor receptor Kit (Homo sapiens), P10721 [D816V], sequence (P10721 whole entry D816V): as the sequence (P10721 whole entry T670I) above, with I670T, D816V counted along it
Tyrosine-protein kinase Lck (Homo sapiens), sequence (P06239 2-509 limits assumed): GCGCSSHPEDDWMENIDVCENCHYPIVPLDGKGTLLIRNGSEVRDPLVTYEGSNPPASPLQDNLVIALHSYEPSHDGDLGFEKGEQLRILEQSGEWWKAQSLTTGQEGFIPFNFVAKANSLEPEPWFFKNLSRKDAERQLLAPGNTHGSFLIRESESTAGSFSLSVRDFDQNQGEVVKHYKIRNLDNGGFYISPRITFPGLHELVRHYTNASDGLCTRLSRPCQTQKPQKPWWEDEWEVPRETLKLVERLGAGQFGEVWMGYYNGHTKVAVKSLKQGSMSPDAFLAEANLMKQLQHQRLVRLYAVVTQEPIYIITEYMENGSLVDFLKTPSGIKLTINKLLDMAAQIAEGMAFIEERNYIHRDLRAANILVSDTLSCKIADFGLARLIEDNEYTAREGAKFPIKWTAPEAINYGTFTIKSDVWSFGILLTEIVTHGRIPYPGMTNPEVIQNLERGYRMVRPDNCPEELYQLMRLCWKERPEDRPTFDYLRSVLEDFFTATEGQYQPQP
Mast/stem cell growth factor receptor Kit (Homo sapiens), P10721 [V560G], sequence (P10721 whole entry V560G): as the sequence (P10721 whole entry T670I) above, with V560G, I670T counted along it
Tyrosine-protein kinase JAK2 (Homo sapiens), sequence (O60674 whole entry): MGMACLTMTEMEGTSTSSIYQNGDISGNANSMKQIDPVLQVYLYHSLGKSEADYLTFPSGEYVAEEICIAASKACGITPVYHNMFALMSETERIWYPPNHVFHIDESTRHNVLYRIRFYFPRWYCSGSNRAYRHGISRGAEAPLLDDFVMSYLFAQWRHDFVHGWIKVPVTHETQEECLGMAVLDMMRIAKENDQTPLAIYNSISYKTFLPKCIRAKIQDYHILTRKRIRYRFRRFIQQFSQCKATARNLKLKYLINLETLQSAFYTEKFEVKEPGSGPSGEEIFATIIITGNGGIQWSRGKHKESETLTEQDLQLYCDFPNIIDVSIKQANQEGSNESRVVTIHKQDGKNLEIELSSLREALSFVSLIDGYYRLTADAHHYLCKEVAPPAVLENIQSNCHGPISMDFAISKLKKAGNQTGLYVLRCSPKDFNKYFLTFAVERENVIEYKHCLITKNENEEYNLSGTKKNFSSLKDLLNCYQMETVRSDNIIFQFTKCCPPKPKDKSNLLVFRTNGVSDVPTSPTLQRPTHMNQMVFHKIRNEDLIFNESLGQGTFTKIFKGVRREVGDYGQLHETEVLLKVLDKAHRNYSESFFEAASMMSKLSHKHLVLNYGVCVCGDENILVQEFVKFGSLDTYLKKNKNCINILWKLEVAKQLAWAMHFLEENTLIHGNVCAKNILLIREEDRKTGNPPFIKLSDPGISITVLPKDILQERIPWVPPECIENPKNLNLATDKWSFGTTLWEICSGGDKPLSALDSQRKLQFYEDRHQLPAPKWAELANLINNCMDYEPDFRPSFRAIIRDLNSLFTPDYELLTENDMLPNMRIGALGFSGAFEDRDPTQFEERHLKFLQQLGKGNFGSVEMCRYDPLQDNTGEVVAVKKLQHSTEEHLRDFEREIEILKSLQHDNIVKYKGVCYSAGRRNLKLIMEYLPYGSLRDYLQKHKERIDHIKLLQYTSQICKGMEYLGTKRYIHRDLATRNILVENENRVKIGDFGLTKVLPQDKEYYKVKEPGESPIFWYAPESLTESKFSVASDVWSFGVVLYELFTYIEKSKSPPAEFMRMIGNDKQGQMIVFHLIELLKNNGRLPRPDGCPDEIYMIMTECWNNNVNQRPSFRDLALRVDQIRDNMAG
Mast/stem cell growth factor receptor Kit (Homo sapiens), sequence (P10721 whole entry): as the sequence (P10721 whole entry T670I) above, with I670T counted along it

Consider `Fc1ccc(-c2ncn(CCCN3CCOCC3)c2-c2ccncc2)cc1`, for which the inhibition – broadly, the relative decrease from the control value, in per cent – in [1] is 1.2%; in assay [2], 1.72%; in [3], -1.2%; in assay [4] it was -0.43%; in assay [5], 0.65%; in assay [6], 0.1%. Further, the inhibition is 1.07% in assay [7]; -0.88% in assay [8]; 1% in assay [9]; -3.23% in assay [10]; -0.81% in assay [11]; 0.65% in assay [12]. For the same compound, the inhibition was -1.66% in assay [13]; -0.29% in assay [14]; -2.16% in [15]; 2.57% in assay [16]; 0.03% in assay [17]; 0.17% in [18]. The figures for the inhibition in [19] and in assay [20] were 3.45% and 0.08%, respectively.
On to `NC(=O)Cc1ccccc1Oc1nccc(-c2c(-c3ccc(F)cc3)ncn2C2CCNCC2)n1`, for which the inhibition is 1% in assay [1]; 2.63% in [2]; -2.73% in [3]; 0.56% in assay [4]; -0.85% in assay [5]; -1.1% in assay [6]. Also, the inhibition in assay [7] turned out to be 0.74%; in assay [8], 1.89%; in assay [9], 3.48%; in [10] it was 1.71%; in assay [11], 0.35%; in assay [12] it was 0.95%. Further, the inhibition in assay [13] is -1.59%; in assay [14], -0.35%; in [15], -1.27%; in assay [16], 0.54%; in assay [17], -3.43%; in assay [18], 1.45%. Also, the inhibition was 1.06% in assay [19] and 3.35% in [20].
Consider `Cc1ccc(C(=O)NC2CCC2)cc1-c1ccc(C(=O)NCC2CC2)cc1`, for which the inhibition is 1.48% in assay [1]; 0.07% in [2]; 0.59% in assay [3]; 0.91% in assay [4]; 0.54% in [5]; -1.22% in assay [6]. The inhibition in assay [7] worked out at 1.06%; in [8], 3.33%; in [9], 3.21%; in assay [10], 2.49%; in assay [11], 2.43%; in [12] it was 1.7%. Also, the inhibition in assay [13] was 1.73%; in [14], 2.13%; in assay [15], -0.64%; in [16], -2.14%; in assay [17] it was 2.11%; in assay [18], 1.6%. The inhibition in assay [19] is 2.51%; in assay [20], 2.34%.
In the case of `COc1cc2ncn(-c3cc(OCCc4ccccc4)c(C(N)=O)s3)c2cc1OC`, the inhibition in assay [1] is 2.27%; in [2], 1.72%; in assay [3], -5.52%; in [4] it was 0.93%; in assay [5] it was 0.41%; in assay [6] it was -0.27%. Further, the inhibition is -0.4% in [7]; 3.48% in [8]; 17% in assay [9]; 0.95% in [10]; 5.42% in assay [11]; 5.33% in [12]. Also, the inhibition in [13] was -0.63%; in assay [14], 0.21%; in [15], -1.17%; in [16], -2.95%; in [17], -0.35%; in [18], 2.24%. Further, the inhibition in assay [19] came out at 5.88%; in [20], 1.89%.
Consider `NS(=O)(=O)c1ccc(N/N=C2\C(=O)Nc3ccc(C(=O)NCCCn4ccnc4)cc32)cc1`, for which the inhibition in [1] was 3.12%; in assay [2], 5.06%; in [3] it was 23.8%; in assay [4] it was 0.1%; in assay [5], 4.95%; in assay [6], -2%. The inhibition worked out at 18.8% in [7]; 8.51% in assay [8]; 34.1% in [9]; 4.8% in [10]; 9.5% in [11]; 6.28% in assay [12]. The inhibition in assay [13] was 9.36%; in [14], 3.5%; in [15], 5.57%; in [16] it was -1.18%; in [17], 1.2%; in assay [18] it was 1.53%. For the same compound, the inhibition in assay [19] is 7.02%; in assay [20], 5.17%.
With `COC(=O)Nc1nc2ccc(Sc3ccc(NC(=O)Nc4cc(C(F)(F)F)ccc4F)cc3)cc2[nH]1`, the inhibition is 0.87% in assay [1]; 0.69% in [2]; -4.92% in assay [3]; 32.5% in [4]; 2.1% in assay [5]; -1.15% in assay [6]. Further, the inhibition in assay [7] was 2.49%; in [10] it was 1.63%; in assay [11], 43.9%; in assay [12] it was -2.14%; in assay [13], 5.31%; in [14], -0.05%. Moreover, the inhibition is 30% in assay [15]; 2.79% in assay [16]; 27.3% in assay [17]; 5.45% in assay [18]; 34.7% in assay [19]; -0.1% in assay [20].
In the case of `CCc1cccc(CC)c1/C=C/c1cncc(C(=O)NC)c1`, the inhibition in [1] was 2.29%; in assay [2], 2.03%; in assay [4], 1.99%; in assay [5] it was 1.71%; in assay [6], -1.8%; in assay [7], 0.86%. In addition, the inhibition in assay [8] was found to be 6.02%; in assay [9] it was 8.91%; in [10], 1%; in assay [11], 0.22%; in [12], 2.9%; in [13], 0.24%. Also, the inhibition in [14] was 1.07%; in [15], 2.14%; in assay [16], -2.51%; in assay [17], 4.63%; in assay [18] it was 3.18%; in assay [19], 4.94%. For the same compound, in assay [20], the inhibition was 1.51%.
